In PubChem BioAssay (EPA / NIEHS):
Several values for one entry are separate records, joined by “and”; a condition that tells them apart may be missing. Equal entries are not always repeated. Where a structure was tested more than once in an assay, its records may differ in their call. Activity calls are given as the source filed them. The calls were made as follows: active = hit-call score of the fitted dose curve at least 0.9, where 1 is the maximum; inactive = score below 0.9.

Experiments:
[1] = molecular target: CCAAT/enhancer-binding protein beta (Homo sapiens) (UniProt P17676); assay: ATG_C_EBP_CIS: Attagene CIS-FACTORIAL HepG2 Assay for human CCAAT/Enhancer Binding Protein (C/EBP) beta (AID 2282927); details: HepG2 Attagene cis-factorial transcription factor reporter; actives raise or lower the signal
CCAAT/enhancer-binding protein beta (Homo sapiens), sequence (P17676 whole entry, looked up): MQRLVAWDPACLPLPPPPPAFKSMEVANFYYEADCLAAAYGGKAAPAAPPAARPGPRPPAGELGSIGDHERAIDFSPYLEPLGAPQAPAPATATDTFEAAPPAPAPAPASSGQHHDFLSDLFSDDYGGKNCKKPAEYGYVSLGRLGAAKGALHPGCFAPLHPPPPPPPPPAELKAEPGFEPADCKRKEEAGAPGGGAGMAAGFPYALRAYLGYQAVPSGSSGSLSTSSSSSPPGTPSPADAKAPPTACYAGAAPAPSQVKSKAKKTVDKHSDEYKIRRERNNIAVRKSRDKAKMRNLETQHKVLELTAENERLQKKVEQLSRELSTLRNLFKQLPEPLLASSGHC
Procedure, shortened: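 Changes in reporter mRNA, rather than exogenous chimeric receptor activity, reflect native C/EBP signalling in transfected HepG2 cells dosed for 24 h; transcripts are detected by RT-PCR and capillary electrophoresis.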

[2] = ATG_CMV_CIS: Attagene CIS-FACTORIAL HepG2 Assay for human CMV (Internal Marker) (AID 2282928); details: HepG2 CMV promoter reporter, transcription factor profiling; actives raise or lower the signal;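 also: endpoint acts as a background internal control marker rather than a target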
Procedure, shortened: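 CMV internal-marker background readout in transiently transfected HepG2 cells bearing cis-regulated reporter units. Reporter mRNA is measured 24 h after dosing by RT-PCR and capillary electrophoresis, with bidirectional fitting against DMSO.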

[3] = ATG_DR4_LXR_CIS: Attagene CIS-FACTORIAL HepG2 Assay for human Liver X Receptor (LXR), DR4 submotif (AID 2282929); details: HepG2 Attagene DR4 cis-reporter, mRNA transcription; actives raise or lower the signal
Procedure, shortened: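 Measures endogenous transcription factor activity via a DR4-driven reporter transcript in human HepG2 cells. Compounds incubated 24 h; mRNA quantified by RT-PCR and capillary electrophoresis, analysed as gain or loss of signal versus DMSO.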

[4] = molecular target: Aryl hydrocarbon receptor (Homo sapiens) (UniProt P35869); assay: ATG_Ahr_CIS: Attagene CIS-FACTORIAL HepG2 Assay for human Aryl Hydrocarbon Receptor (Ahr) (AID 2282930); details: HepG2 AhR cis-factorial reporter transcription; actives raise or lower the signal
Aryl hydrocarbon receptor (Homo sapiens), sequence (P35869 whole entry, looked up): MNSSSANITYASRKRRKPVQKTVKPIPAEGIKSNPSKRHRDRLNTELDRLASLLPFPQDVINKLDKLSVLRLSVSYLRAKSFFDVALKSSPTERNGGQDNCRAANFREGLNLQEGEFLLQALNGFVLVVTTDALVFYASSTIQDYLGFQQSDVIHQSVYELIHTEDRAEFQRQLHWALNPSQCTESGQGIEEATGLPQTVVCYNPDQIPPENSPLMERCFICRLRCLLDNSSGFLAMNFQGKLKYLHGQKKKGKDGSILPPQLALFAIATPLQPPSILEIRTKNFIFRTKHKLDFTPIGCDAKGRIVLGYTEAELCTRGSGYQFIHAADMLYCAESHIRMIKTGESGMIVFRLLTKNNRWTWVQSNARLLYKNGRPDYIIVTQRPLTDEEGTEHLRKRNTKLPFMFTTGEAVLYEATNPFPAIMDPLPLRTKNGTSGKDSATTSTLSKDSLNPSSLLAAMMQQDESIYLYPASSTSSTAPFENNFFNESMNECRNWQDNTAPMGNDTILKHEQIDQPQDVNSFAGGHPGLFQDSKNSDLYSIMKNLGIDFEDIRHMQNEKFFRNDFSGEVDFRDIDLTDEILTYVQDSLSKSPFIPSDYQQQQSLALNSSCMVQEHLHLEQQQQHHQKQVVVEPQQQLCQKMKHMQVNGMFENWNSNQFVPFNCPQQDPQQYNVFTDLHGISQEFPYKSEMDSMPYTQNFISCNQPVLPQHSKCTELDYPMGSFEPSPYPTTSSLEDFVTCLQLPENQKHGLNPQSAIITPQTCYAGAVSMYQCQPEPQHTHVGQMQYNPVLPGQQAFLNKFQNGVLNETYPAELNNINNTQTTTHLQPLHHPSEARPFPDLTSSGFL
Procedure, shortened: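 HepG2, transient MRTU (cis) transfection, 24 h exposure. RNA → cDNA → PCR → 6-FAM primer extension → HpaI 2 h 37 C → CE. Fit: bidirectional, DMSO baseline.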

[5] = ATG_AP_2_CIS: Attagene CIS-FACTORIAL HepG2 Assay for human Activator Protein 2 (AP-2) (AID 2282932); details: HepG2 AP-2 cis-reporter, Attagene transcription factor profiling; actives raise or lower the signal
Procedure, shortened: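 Step one: transient transfection of HepG2 with reporter transcription units. Step two: 24 h chemical exposure. Step three: RNA extraction, RT-PCR, labelled fragment analysis by capillary electrophoresis; DMSO serves as baseline.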

[6] = ATG_BRE_CIS: Attagene CIS-FACTORIAL HepG2 Assay for human Bone Morphogenetic Protein (BMP) Response Element (BRE) (AID 2282933); details: HepG2 BMP response element reporter, Attagene transcription factor profiling; actives raise or lower the signal
Procedure, shortened: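 After a 24 h chemical treatment, transiently transfected HepG2 cells were lysed for RNA; reporter transcripts were quantified by fluorescent RT-PCR and capillary electrophoresis, normalised to DMSO.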

[7] = molecular target: Transcription factor E2F1 (Homo sapiens) (UniProt Q01094); assay: ATG_E2F_CIS: Attagene CIS-FACTORIAL HepG2 Assay for human E2F Transcription Factor 1 (AID 2282935); details: HepG2 Attagene cis-reporter, E2F reporter RNA transcripts; actives raise or lower the signal
Transcription factor E2F1 (Homo sapiens), sequence (Q01094 whole entry, looked up): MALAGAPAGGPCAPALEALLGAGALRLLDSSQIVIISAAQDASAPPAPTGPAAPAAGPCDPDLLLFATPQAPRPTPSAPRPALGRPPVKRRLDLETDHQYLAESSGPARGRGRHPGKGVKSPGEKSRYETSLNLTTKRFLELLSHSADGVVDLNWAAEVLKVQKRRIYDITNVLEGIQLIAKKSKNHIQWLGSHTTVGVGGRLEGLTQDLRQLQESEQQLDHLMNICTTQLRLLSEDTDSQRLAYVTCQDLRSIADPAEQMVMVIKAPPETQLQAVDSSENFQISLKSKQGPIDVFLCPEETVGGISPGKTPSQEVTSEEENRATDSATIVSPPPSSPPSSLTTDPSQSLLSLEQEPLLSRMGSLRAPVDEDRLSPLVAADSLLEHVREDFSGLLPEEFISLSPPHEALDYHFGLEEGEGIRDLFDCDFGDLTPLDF
Procedure, shortened: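 Total RNA from 24 h-treated, reporter-transfected HepG2 cells undergoes DNase I treatment, oligo(dT) reverse transcription, PCR and 6-FAM primer extension before capillary electrophoresis.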

[8] = APR_HepG2_P-H2AX_72hr: Apredica 72-hour HepG2 Assay for H2AX Phosphorylation (AID 2282916); details: imaging, actives raise or lower the signal;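 also: phospho-histone H2A.x immunostain intensity per cell marking DNA damage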
Procedure, shortened: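 Following 72 hr treatment with 0.39–200 uM compound, HepG2 cells were formaldehyde-fixed, permeabilized and stained for phospho-H2A.x; signal was measured by high-content imaging and fitted bidirectionally against DMSO controls.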

[9] = APR_HepG2_MitoMembPot_72hr: Apredica 72-hour HepG2 Assay for Mitochondrial Membrane Potential (AID 2282917); details: imaging, actives raise or lower the signal
Procedure, shortened: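 Membrane potential read by MitoTracker Red CMXRos (250 nM, 30 min, pre-fixation) fluorescence imaging of HepG2 after 72 hr exposure. Ten concentrations, 0.39–200 uM, duplicate wells, 0.5% DMSO; fitted in both directions against DMSO baseline.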

[10] = APR_HepG2_MitoticArrest_72hr: Apredica 72-hour HepG2 Assay for Mitotic Arrest (AID 2282918); details: high-content imaging, actives raise or lower the signal
Procedure, shortened: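 HepG2, 72 hr exposure, 0.39–200 uM in duplicate, 0.5% v/v DMSO final. Formaldehyde-fixed, Triton-permeabilized, anti-phospho-histone H3/FITC plus Hoechst. ArrayScan imaging at 20x; curves fit bidirectionally against DMSO baseline.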

[11] = APR_HepG2_MicrotubuleCSK_72hr: Apredica 72-hour HepG2 Assay for Microtubule CSK Stabilty (AID 2282919); details: HepG2 microtubule cytoskeleton, high-content imaging, actives raise or lower the signal
Procedure, shortened: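 Read-out is tubulin fluorescence intensity from high-content imaging of HepG2 cells, with nuclei identified by Hoechst 33342. Treatment lasts 72 h at 0.39–200 uM, and curves are fitted bidirectionally against the DMSO negative control.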

[12] = APR_HepG2_P-H2AX_24hr: Apredica 24-hour HepG2 Assay for H2AX Phosphorylation (AID 2282920); details: high-content imaging, actives raise or lower the signal
Procedure, shortened: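 HCS fluorescence imaging of phospho-H2A.x immunostain (with Hoechst 33342 nuclear counterstain) in HepG2 after 24 hr compound exposure; 10 concentrations, 0.39–200 uM, duplicate wells, 0.5% v/v DMSO. Gain or loss of signal fitted relative to DMSO baseline.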

[13] = APR_HepG2_StressKinase_72hr: Apredica 72-hour HepG2 Assay for Stress Kinase (AID 2282921); details: HepG2 stress kinase (phospho-c-Jun) imaging, actives raise or lower the signal
Procedure, shortened: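 Fluorescence intensity of Cy3-tagged anti-phospho-c-Jun antibody, quantified per cell from Hoechst-defined nuclei across six images per well, served as the read-out following 72 h exposure (0.39–200 uM, 0.5% v/v DMSO).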

[14] = APR_HepG2_StressKinase_24hr: Apredica 24-hour HepG2 Assay for Stress Kinase (AID 2282922); details: HepG2 stress kinase (phospho-c-Jun) imaging, actives raise or lower the signal
Procedure, shortened: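 HepG2, 24 hr dosing, 0.39–200 uM in duplicate, 0.5% DMSO; formaldehyde fix (3.7%), 0.5% Triton X-100; anti-phospho-c-Jun + Cy3 secondary, Hoechst counterstain; ArrayScan imaging; bidirectional curve fit vs DMSO baseline.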

[15] = APR_HepG2_p53Act_72hr: Apredica 72-hour HepG2 Assay for p53 Activation (AID 2282923); details: high-content imaging, actives raise or lower the signal;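 also: average cellular p53 protein immunofluorescence intensity in HepG2 cells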
Procedure, shortened: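 HepG2 monolayers receive test compounds in duplicate at ten concentrations (0.39 through 200 uM) for 72 hr. They are then formaldehyde-fixed, antibody-labelled for p53, Hoechst-stained and imaged, with activity fitted bidirectionally versus DMSO.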

[16] = APR_HepG2_MitoMass_72hr: Apredica 72-hour HepG2 Assay for Mitochondrial Mass (AID 2282924); details: high-content imaging, actives raise or lower the signal;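 also: MitoTracker Red CMXRos stain intensity per cell imaged as mitochondrial mass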
Procedure, shortened: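 HepG2, 72 hr cmpd, 10 conc 0.39–200 uM in dup, DMSO 0.5% v/v. MitoTracker Red CMXRos 250 nM 30 min pre-fix; formaldehyde 3.7% fix 30 min RT. HCS imaging, gain/loss fit vs DMSO.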

[17] = ATG_AP_1_CIS: Attagene CIS-FACTORIAL HepG2 Assay for human Activator Protein 1 (AP-1) (AID 2282931); details: HepG2 Attagene cis-factorial AP-1 reporter mRNA; actives raise or lower the signal
Procedure, shortened: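 Bidirectional concentration-response fitting against DMSO controls. Underlying signal: reporter mRNA from cis-promoter constructs in transiently transfected HepG2, measured after 24 h by RT-PCR and capillary electrophoresis.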

[18] = molecular target: Retinoic acid receptor alpha (Homo sapiens) (UniProt P10276); assay: ATG_DR5_RAR_CIS: Attagene CIS-FACTORIAL HepG2 Assay for human Retinoic Acid Receptor Alpha (RARE), DR5 submotif (AID 2282934); details: HepG2 Attagene cis-factorial RARE DR5 reporter, mRNA; actives raise or lower the signal;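 as to AC50: reporter responds to endogenous RAR alpha beta and gamma in HepG2 not RARA alone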
Retinoic acid receptor alpha (Homo sapiens), sequence (P10276 whole entry, looked up): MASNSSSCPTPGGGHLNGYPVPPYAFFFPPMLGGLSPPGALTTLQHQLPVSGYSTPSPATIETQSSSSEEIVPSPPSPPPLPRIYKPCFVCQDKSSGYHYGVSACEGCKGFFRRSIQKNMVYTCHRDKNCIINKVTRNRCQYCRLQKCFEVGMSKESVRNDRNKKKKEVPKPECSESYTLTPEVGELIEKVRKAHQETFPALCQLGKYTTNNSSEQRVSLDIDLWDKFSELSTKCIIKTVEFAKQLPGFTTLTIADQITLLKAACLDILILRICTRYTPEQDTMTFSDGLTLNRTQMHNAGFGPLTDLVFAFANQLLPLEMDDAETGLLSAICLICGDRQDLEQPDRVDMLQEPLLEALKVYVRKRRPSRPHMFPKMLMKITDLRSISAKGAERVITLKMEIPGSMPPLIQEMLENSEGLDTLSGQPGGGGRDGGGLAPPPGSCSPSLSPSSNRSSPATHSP
Procedure, shortened: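 HepG2, transient cis-reporter transfection, 24 h exposure. mRNA readout: RT-PCR, FAM label, HpaI cut, capillary electrophoresis. DMSO baseline, gain/loss fitting.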

[19] = ATG_CRE_CIS: Attagene CIS-FACTORIAL HepG2 Assay for human cAMP Responsive Element (CRE) binding protein 3 (AID 2282926); details: HepG2 CRE cis-reporter, Attagene multiplexed mRNA; actives raise or lower the signal
Procedure, shortened: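 Endogenous CRE-binding activity in HepG2 is reported through a cis-regulated transfected reporter. Following a day of exposure, mRNA levels are determined by reverse transcription PCR and fluorescent fragment analysis; fits run in both directions versus DMSO.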

In the case of `Sc1ccccc1`, the outcome [1] was “inactive”, the outcome [2] was “inactive” and the outcome [3] was “inactive”. For the same molecule, the outcome [4] was “inactive”, the outcome [5] was “inactive” and the outcome [6] was “inactive”. For the same molecule, the outcome [7] was “inactive”.

In the case of `CC(C)(O)C(=O)Nc1ccc([N+](=O)[O-])c(C(F)(F)F)c1`, the outcome [8] was “inactive”, the AC50 [9] was 0.889 µM (active) and the outcome [10] was “inactive”. The outcome [11] was “inactive”, the outcome [12] was “inactive” and the outcome [13] was “inactive”. For the same molecule, the outcome [14] was “inactive”, the outcome [15] was “inactive” and the AC50 [16] was 0.652 µM (active). The AC50 [1] was 57.1 µM (active), the outcome [1] was “inactive” and the outcome [2] was “inactive”. The outcome [3] was “inactive”, the outcome [4] was “inactive” and the outcome [17] was “inactive”. The outcome [5] was “inactive”, the AC50 [6] was 77 µM (active) and 121 µM (active) and the outcome [6] was “inactive”. The outcome [18] was “inactive” and the outcome [7] was “inactive”.

With `O=S(=O)(O)C(F)(F)C(F)(F)C(F)(F)C(F)(F)C(F)(F)C(F)(F)F` the outcome [8] was “inactive”, the outcome [9] was “inactive” and the outcome [10] was “inactive”. The outcome [11] was “inactive”, the outcome [12] was “inactive” and the outcome [13] was “inactive”. For the same molecule, the outcome [14] was “inactive”, the outcome [15] was “inactive” and the outcome [16] was “inactive”. For the same molecule, the outcome [19] was “inactive”, the outcome [1] was “inactive” and the outcome [2] was “inactive”. For the same molecule, the outcome [3] was “inactive”, the outcome [4] was “inactive” and the outcome [5] was “inactive”. For the same molecule, the outcome [6] was “inactive” and the outcome [7] was “inactive”.

For `C=CC(=O)NCNC(=O)C=C`, the outcome [8] was “inactive”, the outcome [9] was “inactive” and the outcome [10] was “inactive”. For the same molecule, the outcome [11] was “inactive”, the outcome [12] was “inactive” and the outcome [13] was “inactive”. The outcome [14] was “inactive”, the outcome [15] was “inactive” and the outcome [16] was “inactive”. The outcome [1] was “inactive”, the outcome [2] was “inactive” and the outcome [3] was “inactive”. The outcome [4] was “inactive”, the outcome [17] was “inactive” and the outcome [5] was “inactive”. The outcome [6] was “inactive”, the outcome [18] was “inactive” and the outcome [7] was “inactive”.

For `O=C(O)C(F)(F)C(F)(F)C(F)(F)C(F)(F)C(F)(F)C(F)(F)C(F)(F)C(F)(F)C(F)(F)F`, the AC50 [8] was 108 µM (active), the outcome [9] was “inactive” and the AC50 [10] was 98.1 µM (active). The outcome [11] was “inactive”, the AC50 [12] was 113 µM (active) and the AC50 [13] was 113 µM (active). For the same molecule, the outcome [14] was “inactive”, the AC50 [15] was 113 µM (active) and the AC50 [16] was 111 µM (active). The outcome [1] was “inactive”, the AC50 [2] was 86.6 µM (active) and the outcome [2] was “inactive”. For the same molecule, the AC50 [3] was 27.3 µM (active) and 23.9 µM (active) and 13.3 µM (active), the AC50 [4] was 69.7 µM (active) and the outcome [4] was “inactive”. For the same molecule, the AC50 [5] was 46.5 µM (active), the outcome [5] was “inactive” and the outcome [6] was “inactive”. The outcome [18] was “inactive” and the outcome [7] was “inactive”.

With `O=NN(c1ccccc1)c1ccccc1` the outcome [8] was “inactive”, the AC50 [9] was 0.0668 µM (active) and the outcome [10] was “inactive”. The outcome [11] was “inactive”, the outcome [12] was “inactive” and the outcome [13] was “inactive”. For the same molecule, the outcome [14] was “inactive”, the outcome [15] was “inactive” and the outcome [16] was “inactive”. The outcome [19] was “inactive”, the outcome [1] was “inactive” and the outcome [2] was “inactive”. For the same molecule, the outcome [3] was “inactive”, the outcome [4] was “inactive” and the outcome [5] was “inactive”. The outcome [6] was “inactive”, the outcome [18] was “inactive” and the outcome [7] was “inactive”.

In the case of `ClC(Cl)=C(c1ccc(Cl)cc1)c1ccc(Cl)cc1`, the outcome [8] was “inactive”, the outcome [9] was “inactive” and the AC50 [10] was 22.5 µM (active). The outcome [11] was “inactive”, the AC50 [12] was 53.7 µM (active) and the outcome [13] was “inactive”. For the same molecule, the outcome [14] was “inactive”, the outcome [15] was “inactive” and the AC50 [16] was 60.2 µM (active). The AC50 [1] was 166 µM (active), the outcome [1] was “inactive” and the AC50 [2] was 57.2 µM (active) [middle of 4 runs]. The AC50 [3] was 44.6 µM (active) [middle of 4 runs], the AC50 [4] was 19.8 µM (active) and 122 µM (active) and the outcome [4] was “inactive”. The AC50 [17] was 100 µM (active) and 64.2 µM (active) and 73.8 µM (active), the AC50 [5] was 135 µM (active) and the outcome [5] was “inactive”. The outcome [6] was “inactive”, the AC50 [18] was 13.2 µM (active) and the outcome [18] was “inactive”. The AC50 [7] was 175 µM (active) and the outcome [7] was “inactive”.
